HT1080 IDH1KD tx: qHTS for induction of synthetic lethality in tumor cells producing 2HG: qHTS for the HT-1080-IDH1KD cell line; 360,000 tested, 2% active; Potency, µM (titrated, usually from 46.1 µM), inactives show at the top dose activity, negative = toxicity, actives largely listed as cytotoxic; AID 686971, 2013; HT-1080 IDH1 knockdown viability, ATP luminescence, 48 h;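 note: 0% = DMSO wells and -100% = cell-free medium wells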
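Using the IDH1-knockdown HT-1080 line run in the same batch and compound series as the NT line, viability after 48 h at 37 °C was determined by CellTiter-Glo luminescence and expressed as % activity.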
SW480 rerep: A quantitative high throughput screen for small molecules that induce DNA re-replication in SW480 colon adenocarcinoma cells; 340,000 tested, 1.8% active; SW480 DNA re-replication, Hoechst DNA content imaging, 48 h; Potency, µM (doses to about 46.1 µM), without a hit: at the highest dose re-replication activation, most hits filed as activators; AID 624297, 2012; note: % of control where 0% means no effect; nearly all actives have a fitted effect of over 55% in size
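Treated cells incubate 48 hr (37 C, 5% CO2), are stained 40 min with Hoechst, and nuclear fluorescence is enumerated; a rise in nuclei with high DNA signal marks re-replication.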
KB-V1 cytotox: qHTS assay for MDR1-selective chemotherapeutics: Primary screen using the drug-selected MDR subline cells KB-V1; Potency, µM (series often up to 46.1 µM), actives largely listed as cytotoxic; KB-V1 MDR cells viability, CellTiter-Glo, 72 h; 400,000 tested, 3.4% active; note: % is set by controls: 0 for no effect and ±100 for the full control effect; nearly all actives have a fitted effect of over 60% in size
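Cytotoxicity via CellTiter-Glo luminescence after 72 h compound exposure at 37 degrees C. Cells: drug-selected KB-V1 line, DMEM phenol-red free plus 10% FBS. Compounds tested at multiple concentrations; normalized data fitted to concentration-effect curves.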
KB-3-1 tox: qHTS assay for MDR1-selective chemotherapeutics: Primary screen using the parental adenocarcinoma cell KB-3-1; KB-3-1 viability, CellTiter-Glo ATP luminescence, 72 h; 400,000 tested, 1.4% active; AID 1347075, 2019; Potency, µM (doses to about 46.1 µM), actives largely listed as cytotoxic; note: % is set by controls: 0 for no effect and ±100 for the full control effect; nearly all actives have a fitted effect of over 60% in size
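Luminescent ATP read-out (CellTiter-Glo) measures survival of drug-naive KB-3-1 cells after 72 h compound exposure at 37 °C. Titration series was screened from lowest to highest concentration, with DMSO vehicle plates as background controls.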
HT1080NT lethal: qHTS for induction of synthetic lethality in tumor cells producing 2HG: qHTS for the HT-1080-NT fibrosarcoma cell line; HT-1080-NT fibrosarcoma viability, CellTiter-Glo ATP luminescence, 48 h; Potency, µM (top dose mostly 46.1 µM), for inactives: at the highest dose activity, negative = less viability, hits mostly cytotoxic; 360,000 tested, 1.6% active; AID 686970, 2013;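 note: NT is the 2HG producing partner of a matched IDH1 knockdown line; 0% = DMSO-treated cells and -100% = media-only wells without cells; nearly all actives have a fitted effect of over 55% in size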
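Read-out is CellTiter-Glo luminescence after 10 minutes at room temperature, following 48 hours' compound treatment of HT-1080-NT cells (750 cells/well, RPMI, 5% FBS, 37 degrees C).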
MCF10A rerep: A quantitative high throughput screen for small molecules that induce DNA re-replication in MCF 10a normal breast cells; MCF 10A DNA re-replication, Hoechst nuclear intensity, 48 h; Potency, µM (series often up to 46.1 µM), without a hit: at the highest dose activity, positive = re-replication, usual class: activators; 350,000 tested, 2.9% active; AID 624296, 2012; note: % of control where 0% means no effect; nearly all actives have a fitted effect of over 50% in size
The depositor's hits bear a star; i = inactive; u = inconclusive; x = not tested or not shown. The list is not random: actives were taken first. Their share in the collection is about 8%. Calls come from the whole dose curve; as a rule, active = well fitted curve in the direction sought with a large enough effect; inconclusive = small, poorly fitted or top-dose-only effect, or another doubt; inactive = no such curve, though single readings can be large; an effect the other way counts as inactive or inconclusive. Potency is the fitted concentration of half-maximal effect.

SMILES	HT1080 IDH1KD tx	SW480 rerep	KB-V1 cytotox	KB-3-1 tox	HT1080NT lethal	MCF10A rerep
Cn1c2ccccc2c(=O)c2ccc(-c3ccc4c(c3)OCO4)cc21	-16%	u	u	u	-18%	15µM*
COc1cccc(N2CCN(C(=S)Nc3cccc(C)c3)CC2)c1	-2%	-4%	i	i	-2%	3%
O=C(CCSc1ccc(Cl)c(Cl)c1)NC12CC3CC(CC(C3)C1)C2	-18%	u	u	u	-23%	18µM*
CNC1=CC(=O)CC(c2ccccc2)C1 (configuration not stated)	-2%	u	i	i	-4%	u
Cc1cc(C)c(C)c(OCCOCCN2CCN(C)CC2)c1	10%	0%	i	i	-8%	21µM*
Cc1ccc2[nH]c3c(N4CCc5ccccc5C4)ncnc3c2c1	-8%	3%	u	u	21µM*	u
Cc1ccc(SCCC(=O)N2CCN(S(=O)(=O)c3ccccc3)CC2)cc1	-14%	10%	x	x	-1%	u
CN1CCc2c(C#N)c(N3CCCCC3)nc(NCc3ccccc3)c2C1	u	u	u	u	u	18µM*
CN(c1ccccc1C(=O)Nc1ccc(S(=O)(=O)N2CCOCC2)cc1)S(C)(=O)=O	0%	-3%	i	i	3%	-2%
Cc1ccccc1C(=O)NC1CCN(C(=O)NCc2ccccc2)CC1	14%	-5%	i	i	6%	-5%
CCCCCCCC(=O)Oc1ccc(C(=O)Nc2cc(C)on2)cc1	-2%	-6%	i	i	-5%	-3%
CCOC(=O)c1ccc(-c2nnc(-c3ccc(Cl)cc3Cl)o2)cc1	2%	-4%	i	i	10%	-1%
Cc1cc(C(=O)N[C@H](c2ccccc2)[C@@]2(C)C[C@@H]2[C@@H](C)C(=O)Nc2ccc3ccccc3c2)n(C)n1	-16%	15µM*	u	u	-24%	u
N=C1C(c2nc3ccccc3s2)=C(O)CN1Cc1ccccc1	u	u	u	4.1µM*	u	5.2µM*
CC(=O)c1cccc(CN2CCCC(N3CCN(c4ccccc4F)CC3)C2)c1 (configuration not stated)	-1%	0%	i	i	-2%	u
COc1ccc(C2CC(c3ccc(Cl)cc3)=NN2C(C)=O)cc1 (configuration not stated)	-6%	-2%	u	i	-13%	10%
O=C(CSC1=NNC(c2ccccn2)S1)Nc1ccc(C(F)(F)F)cc1 (configuration not stated)	4.1µM*	u	i	u	15µM*	u
CC1CCCN(C(=O)c2ccc3nc[nH]c3c2)C1 (configuration not stated)	8%	-6%	i	i	8%	-1%
Cc1cccc(C(=O)N2[C@@H](C(C)C)COc3cc(Br)ccc3S2(=O)=O)c1	u	2%	u	u	u	8.2µM*
O=C1C=C(Nc2ccc(O)cc2)C(=O)c2ccccc21	21µM*	u	u	u	26µM*	u
C=CS(=O)(=O)c1sc(Cl)c(N2CCOCC2)c1[N+](=O)[O-]	10µM*	11%	i	i	u	20%
CCCCOc1ccc(CNC(=S)N/N=C/c2ccc(OC)c(OC)c2)cc1	0%	u	18µM*	u	0%	5%
Cc1ccc(/C=C(\C#N)c2nn(-c3ccccc3)c(N)c2C#N)cc1	-10%	-16%	21µM*	i	-6%	u
